From the supplement of paper PMC10338343
± gives the standard deviation.

The sequences below were run on EfPiwi piRISC loaded with piRNA #1 (26 nt) (assay: pre-steady-state target cleavage rate (min^-1); auxiliary factor: 500 nM Ephydatia muelleri Gtsf1; guide: piRNA #1 5'p-UGAGGUAGUAGGUUGUAUAGUAUCCA; MIWI and MILI are mouse PIWI proteins and EfPiwi is from a freshwater sponge; tags in brackets are library labels; higher = faster piRNA-guided slicing of the target).
Method in brief: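 The pre-steady-state cleavage rate was obtained by Cleave-'n-Seq with a burst-and-steady-state fit. A transcribed, DNA-blocked target RNA library (0.1 nM) was mixed with 1 nM active affinity-purified piRISC carrying one synthetic guide, with or without 500 nM GTSF1 partner protein, in HEPES–potassium acetate buffer at 33 °C for 0–8 or 0–960 min. Uncleaved targets were sequenced and normalised to depth and to weakly complementary targets, with three trials pooled and k3 capped at 0.0001 min^-1.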

Sequence	pre-steady-state target cleavage rate
GGAGACGAUACUAUACACCCUACUACCUCA	0.011 ± 0.0045
GGAGUUGGAUACUAUACAACCUACUACCUCA	0.197 ± 0.056
GGAGUGGUUACUAUACAAGCUACUACCUCA	0.00582 ± 0.0018
GGAGACCAAACUAUACAACCUACUACCUCA	0.0177 ± 0.0063
GGAGACCAUACUAUACUACCUACUACCUGA	0.00271 ± 0.0014
GGAGACGAUACUAUACAACUCUACUACCUCA	0.00452 ± 0.0031
GGAGAGGAUAGCUAUACAACCUACUACCUCA	0.0146 ± 0.0073
GGAGACCUAACUAUACAAGCUAGUACCUCA	0.00423 ± 0.0037
GGAGACGAAACUAUACAACCUACUUCCUCA	0.00318 ± 0.0023
GGAGAGCAUACUAUACAACCUACUAGCUCA	0.00355 ± 0.0022
GGAGUGGAUACUAUACAACCUACUACCAUCA	0.00588 ± 0.0026
GGAGACCUAUCUAUACAACCUACUACCUGA	0.00569 ± 0.0033
GGAGACCAUACUAGUACAACCUACUACCUCA	0.00796 ± 0.0044
GGAGAGGAAACUAUACAACCUACUAGCUCA	0.00276 ± 0.0019
GGAGACGAUACUAUACAACCUACUAACCUCA	0.0059 ± 0.0019
GGAGUGGACACUAUACAACCUACUACCUCA	0.115 ± 0.041
GGAGACCUAUCUAUACAACCUACUACCUUCA	0.0604 ± 0.023
GGAGUGGAUACAUAUACAACCUACUACCUCA	0.0717 ± 0.027
GGAGACCAUACUAUACAACCUACUUCCUGA	0.00388 ± 0.0027
GGAGUGGUUACUAUACUACCUACUACCUCA	0.00596 ± 0.0023

Sequence	pre-steady-state target cleavage rate
GGAGACCAUACUAUACAACCUAGUACCUCA	0.00446 ± 0.0014
GGAGAGGAUACUAUACAACCUACUUACCUCA	0.00951 ± 0.004
GGAGUGGAUAGAAUACAACCUACUACCUCA	0.0062 ± 0.0044
GGAGACGAUUCUAUACAUCCUACUACCUCA	0.00332 ± 0.0024
GGAGACCUAACUGAUACAACCUACUACCUCA	0.00745 ± 0.0044
GGAGACCUUACCUAUACAACCUACUACCUCA	0.0117 ± 0.0057
GGAGAGGAUAGUAUACAACCUACUACCACA	0.00287 ± 0.002
GGAGACGAUACUAUACAACCUACUCCCUCA	0.00312 ± 0.00092
GGAGACGAUACUAUACUACCAACUACCUCA	0.0038 ± 0.0023
GGAGAGGAUACUAUGCAACCUACUACCUCA	0.242 ± 0.091
GGAGACCUUACUAUACAAGCUACUAGCUCA	0.00451 ± 0.0043
GGAGUGGAUAUUAUACAACCUACUACCUCA	0.00879 ± 0.0043
GGAGACGUUACUAUAGAACCUACUACCUCA	0.0026 ± 0.0023
GGAGUGGAUACUAUACAACCUAUACCUCA	0.00334 ± 0.0019
GGAGUGGAUACUCUACAACCUACUACCUCA	0.00588 ± 0.0041
GGAGUGGAAACUAUACAAGCUACUACCUCA	0.00579 ± 0.0027
GGAGACCUAACUAUACCACCUACUACCUCA	0.0066 ± 0.0031
GGAGAGGAUACUAUACAUCCUACUUCCUCA	0.00317 ± 0.0017
GGAGACCAUACUAUACAACGUACAACCUCA	0.00296 ± 0.0025
GGAGGGGAUACUAUACAACCUACUACCUCA	0.209 ± 0.067
